Source: PubChem BioAssay (NCI)
This is part of a sample that, as a whole, favours compounds with a hit. Of some 83,000 tested, about 20% had one in any assay.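 Assay: single dose, 48 h. Readout: percent growth (0 = no net growth; negative = cell death). Active: <10.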 Activity calls are given as the source filed them.

Legend:
Experiment in all cases: NCI-60 one-dose screen, 48 h (100 = growth as untreated, 0 = no growth, -100 = all killed)
Details in all cases: 10 µM
SK-MEL-2 melanoma = test system: SK-MEL-2 melanoma
SN12C renal = test system: SN12C renal
UO-31 renal = test system: UO-31 renal
TK-10 renal = test system: TK-10 renal
ACHN renal = test system: ACHN renal
CAKI-1 renal = test system: CAKI-1 renal
A498 renal = test system: A498 renal
CCRF-CEM leukemia = test system: CCRF-CEM leukemia
MOLT-4 leukemia = test system: MOLT-4 leukemia
SR leukemia = test system: SR leukemia
RPMI-8226 leukemia = test system: RPMI-8226 leukemia
OVCAR-8 ovarian = test system: OVCAR-8 ovarian
OVCAR-4 ovarian = test system: OVCAR-4 ovarian
SK-OV-3 ovarian = test system: SK-OV-3 ovarian
IGROV1 ovarian = test system: IGROV1 ovarian
OVCAR-3 ovarian = test system: OVCAR-3 ovarian
HS 578T breast = test system: HS 578T breast
NCI/ADR-RES ovarian = test system: NCI/ADR-RES ovarian
OVCAR-5 ovarian = test system: OVCAR-5 ovarian

Measured: growth

COc1cc(C(=O)n2nc(N)c3c(C)cc(C)nc32)cc(OC)c1OC
inactive: SK-MEL-2 melanoma 30.3% | SN12C renal 79.8% | UO-31 renal 84.7% | TK-10 renal 98.3% | ACHN renal 91.9% | CAKI-1 renal 76.7% | A498 renal 60.2% | CCRF-CEM leukemia 57.6% | MOLT-4 leukemia 36% | SR leukemia 13% | RPMI-8226 leukemia 59.6% | OVCAR-8 ovarian 84.4% | OVCAR-4 ovarian 92.8% | SK-OV-3 ovarian 92.3% | IGROV1 ovarian 86% | OVCAR-3 ovarian 69.3% | HS 578T breast 83.2% | NCI/ADR-RES ovarian 60.8%

C#C[C@]1(O)CC[C@H]2[C@@H]3CC[C@H]4CC(F)(F)CC[C@]4(C)[C@H]3CC[C@@]21C
inactive: SK-MEL-2 melanoma 115% | SN12C renal 87.4% | UO-31 renal 102% | TK-10 renal 97.7% | ACHN renal 89.3% | CAKI-1 renal 84.6% | A498 renal 41.1% | CCRF-CEM leukemia 74.7% | MOLT-4 leukemia 95.7% | RPMI-8226 leukemia 80.1% | OVCAR-8 ovarian 84.6% | OVCAR-5 ovarian 88.5% | OVCAR-4 ovarian 94.2% | SK-OV-3 ovarian 60.8% | OVCAR-3 ovarian 93.9% | NCI/ADR-RES ovarian 92.2%
active: SR leukemia 8.15%

O=S(=O)(O)C1(O)CCCCC1
inactive: SK-MEL-2 melanoma 90.1% | SN12C renal 99.3% | UO-31 renal 58.9% | TK-10 renal 169% | ACHN renal 72.9% | CAKI-1 renal 76% | A498 renal 112% | CCRF-CEM leukemia 92.8% | MOLT-4 leukemia 87.9% | SR leukemia 83.1% | RPMI-8226 leukemia 81.5% | OVCAR-8 ovarian 79.3% | OVCAR-5 ovarian 90.5% | SK-OV-3 ovarian 94.9% | IGROV1 ovarian 65.9% | OVCAR-3 ovarian 103% | HS 578T breast 104% | NCI/ADR-RES ovarian 95.4%

COc1ccc(-c2nc3sc(-c4ccccc4)c(-c4ccccc4)n3c2/C=C/c2ccc(F)cc2)cc1
inactive: SK-MEL-2 melanoma 89.3% | SN12C renal 86.7% | UO-31 renal 82.7% | TK-10 renal 115% | ACHN renal 78.9% | CAKI-1 renal 67% | A498 renal 108% | CCRF-CEM leukemia 88.1% | MOLT-4 leukemia 74.8% | SR leukemia 90.5% | RPMI-8226 leukemia 95.5% | OVCAR-8 ovarian 85% | OVCAR-5 ovarian 88.2% | SK-OV-3 ovarian 91.1% | IGROV1 ovarian 115% | OVCAR-3 ovarian 94.1% | HS 578T breast 95.8% | NCI/ADR-RES ovarian 103%

COc1cc(-c2c(C#N)c(N)n3c(nc4ccccc43)c2C#N)cc(Br)c1OC
active: SR leukemia -1.43% | OVCAR-4 ovarian -2.8% | OVCAR-3 ovarian -36.6%
inactive: SK-MEL-2 melanoma 76.7% | SN12C renal 40.1% | UO-31 renal 17.5% | TK-10 renal 11.1% | ACHN renal 50.1% | CAKI-1 renal 69.1% | A498 renal 67.1% | CCRF-CEM leukemia 19.6% | MOLT-4 leukemia 43.3% | RPMI-8226 leukemia 35.8% | OVCAR-8 ovarian 36.4% | OVCAR-5 ovarian 68.9% | SK-OV-3 ovarian 49.3% | HS 578T breast 19.7% | NCI/ADR-RES ovarian 78.1%

CCOC(=O)/C(C#N)=C(/C)C1CC1
inactive: SK-MEL-2 melanoma 111% | SN12C renal 107% | UO-31 renal 88.3% | TK-10 renal 116% | ACHN renal 105% | CAKI-1 renal 104% | A498 renal 94.1% | CCRF-CEM leukemia 103% | MOLT-4 leukemia 114% | SR leukemia 102% | RPMI-8226 leukemia 98.4% | OVCAR-8 ovarian 107% | OVCAR-5 ovarian 105% | SK-OV-3 ovarian 111% | OVCAR-3 ovarian 101% | HS 578T breast 107% | NCI/ADR-RES ovarian 111%

O=C(CCCC(=O)N/N=C/c1cc(Cl)ccc1O)N/N=C\c1cc(Cl)ccc1O
active: UO-31 renal 5.41% | CAKI-1 renal -1.73% | CCRF-CEM leukemia -0.225% | MOLT-4 leukemia -12.9% | SR leukemia 1.74%
inactive: SK-MEL-2 melanoma 51.7% | SN12C renal 35.3% | TK-10 renal 32.3% | ACHN renal 23.1% | A498 renal 63.5% | RPMI-8226 leukemia 27.3% | OVCAR-8 ovarian 20.3% | OVCAR-4 ovarian 22.1% | SK-OV-3 ovarian 13.9% | IGROV1 ovarian 31.2% | OVCAR-3 ovarian 35.5% | HS 578T breast 68.4% | NCI/ADR-RES ovarian 14.1%

CCCCCCCCCCCCCC[n+]1ccccc1
active: SK-MEL-2 melanoma -78% | SN12C renal -41.8% | UO-31 renal 5.61% | TK-10 renal -70.4% | ACHN renal 4.31% | CAKI-1 renal -43.8% | A498 renal 7.27% | CCRF-CEM leukemia -42.2% | MOLT-4 leukemia -51.9% | SR leukemia -22.6% | RPMI-8226 leukemia -57% | OVCAR-8 ovarian -68.7% | OVCAR-4 ovarian -6.58% | SK-OV-3 ovarian -0.0653% | OVCAR-3 ovarian -51.2% | HS 578T breast -12.6%
inactive: NCI/ADR-RES ovarian 73.3%

COc1cc(-c2nc3cc(Cl)c(Cl)cc3[nH]2)ccc1OCC(=O)NN
inactive: SK-MEL-2 melanoma 95.9% | SN12C renal 78.7% | UO-31 renal 71.1% | TK-10 renal 126% | ACHN renal 72.6% | CAKI-1 renal 41% | A498 renal 83.1% | CCRF-CEM leukemia 59.8% | MOLT-4 leukemia 67.8% | SR leukemia 77.4% | RPMI-8226 leukemia 107% | OVCAR-8 ovarian 76.4% | OVCAR-4 ovarian 85.3% | SK-OV-3 ovarian 93.3% | OVCAR-3 ovarian 93% | HS 578T breast 95.1% | NCI/ADR-RES ovarian 87.8%
